40 compounds from PubChem BioAssay (EPA / NIEHS) can be followed below.

Activity calls are given as the source filed them. Rule for the calls: active = hit-call score of the fitted dose curve at least 0.9, where 1 is the maximum; inactive = score below 0.9.

For orientation: AC50 means the concentration giving half of the maximal activity seen.

Nuclear factor erythroid 2-related factor 2 (Homo sapiens), sequence (Q16236 whole entry, looked up): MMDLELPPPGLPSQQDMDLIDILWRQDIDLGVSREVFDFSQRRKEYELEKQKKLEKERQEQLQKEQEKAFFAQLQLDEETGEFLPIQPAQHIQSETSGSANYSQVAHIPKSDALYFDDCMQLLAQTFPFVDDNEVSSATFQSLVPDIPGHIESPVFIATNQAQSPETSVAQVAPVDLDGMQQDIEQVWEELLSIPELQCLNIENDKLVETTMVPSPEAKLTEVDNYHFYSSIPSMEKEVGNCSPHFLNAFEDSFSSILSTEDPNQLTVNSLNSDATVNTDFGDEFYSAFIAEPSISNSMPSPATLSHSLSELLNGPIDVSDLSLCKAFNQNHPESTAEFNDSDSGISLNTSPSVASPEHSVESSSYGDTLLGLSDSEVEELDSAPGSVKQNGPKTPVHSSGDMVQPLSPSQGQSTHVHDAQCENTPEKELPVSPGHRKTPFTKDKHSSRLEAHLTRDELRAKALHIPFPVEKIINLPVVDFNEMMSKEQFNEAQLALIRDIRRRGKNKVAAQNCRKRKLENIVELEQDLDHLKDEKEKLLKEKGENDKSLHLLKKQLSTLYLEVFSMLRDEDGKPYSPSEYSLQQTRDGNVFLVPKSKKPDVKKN

Read-out in the assay: Nuclear factor erythroid 2-related factor 2 (Homo sapiens) (UniProt Q16236)
Kind of assay: LTEA_HepaRG_NFE2L2: Life Technologies and Expression Analysis (LTEA) Assay for Nuclear factor erythroid 2-related factor 2 (NFE2L2) Transcription Factor using HepaRG (AID 2283527).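 For outcome: TaqMan qRT-PCR transcript level normalised to ACTB GAPDH and POLR2A housekeeping genes.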 To be noted: mRNA level, 48 h; actives raise or lower the signal. The protocol:
LTEA_HepaRG is a cell based, multiplexed-readout assay that uses HepaRG, a human liver cell line, with measurements taken at 48 hours after chemical dosing on a 96-well plate.LTEA_HepaRG_NFE2L2 is one of 102 assay component(s) measured in the LTEA HepaRG cell culture assay. It is a marker of Inflammation/injury.Data from the assay component LTEA_HepaRG_NFE2L2 was analyzed into 1 endpoint. This assay endpoint, LTEA_HepaRG_NFE2L2, was analyzed with bidirectional fitting relative to DMSO as the negative control and baseline of activity. Using a type of inducible reporter, measures of mRNA induction for gain or loss-of-signal activity can be used to understand regulation of transcription factor activity. To generalize the intended target to other relatable targets, this assay endpoint is annotated to the dna binding intended target family, where the subfamily is basic leucine zipper.
A total of 1060 chemcials from the ToxCast library were tested in eight-point concentration-response experiments. Cell culture and cytotoxicity assays were conducted at Thermo Fisher Scientific's Custom Services facility (Madison, WI). A single lot of human HepaRG cells (Thermo Fisher Scientific, Frederick, MD) was used for the cell culture experiments. 96-well format collagen type I coated plates of human HepaRG cells were prepared using established methods. Briefly, cryopreserved HepaRG cells were thawed, plated at a density of approximately 100,000 cells/well in HepaRG Thaw, Plate, and General Purpose media (HPRG770, Thermo Fisher Scientific), and incubated for 48 hours. 0.5% DMSO was selected as vehicle control to balance the requisite need of DMSO in HepaRG cultures to maintain differentiation (for example, baseline metabolism, proportions of hepatocytes vs. cholangiocytes), while enabling further hepatic receptor pathway activation (for example, PXR and CAR) in response to chemical exposure. 48 hours after plating, the culture medium was replaced with HepaRG Serum-Free Incudtion Media. Cells were exposed to each test chemical in duplicate and maintained in CO2 incubators for another 48 hours. Chemical plates were thawed to room temperature and 200x concentrations of treatment groups were prepared. 8-point conentration-reponse curves were made with the highest exposure at 100 uM, followed by half-log dilutions, all in 0.5% DMSO. Each test plate contained variouse controls, induction positive controls (1mM phenobarbital), cytotoxicity positive controls ([…] aflatoxin B1), vehicle controls (0.5% DMSO), and total lysis controls (0.5% DMSO). Cell morphology images were taken using an Essen IncuCyte FLR automated microscope, with six 96-well plates imaged in about 24 minutes. Images were captured and exported and JPEG files. Spent culture media was transfered to black-well plates for the LDH assay, and remaining media was sorted at -80 C for later use. Cells were treated with RLT buffer and frozen until shipped for gene expression analysis. Total RNA was isolated from the cell suspension in 75 uL of Buffer RLT (Qiagen, Germantown, MD 20874) by Quintiles/Expression Analysis (Durham, NC) using a custom isolation procedure. Total RNA from each plate well was transferred to a preamplification plate. Fluidigm's 96.96 Dynamic ArrayTM (Fluidigm, Amsterdam, the Netherlands) technology was used for gene expression analyses by quantitative reverse transcription polymerase chain reaction (qRT-PCR, performed by Quintiles/Expression Analysis, Durham, NC)89. Standard TaqManTM Assays (Applied Biosystems/ThermoFisher Scientific, Foster City, CA) were used to assess the expression of 93 genes selected based on their selectivity and sensitivity to important hepatic receptors known to be modulated by environmental chemicals; importance in human hepatocyte functionality; and hepatotoxicity. […]
Turning to `Cc1ccc([N+](=O)[O-])cc1C`, the result was inactive.

As for `Nc1ccc(Cl)cc1`, the outcome was inactive.

`CSC(C)(C)C=NO`: the outcome was inactive.

For `CCN(CC)c1ccccc1`, the call was inactive.

For `[N-]=[N+]=[N-]`, the call was inactive.

Regarding `CC(C)(C)OOC(C)(C)C`, the outcome was inactive.

As for `CCCCCCCc1ccc(O)cc1`, the outcome was inactive.

With `CCCN(CCC)c1c([N+](=O)[O-])cc(C(C)C)cc1[N+](=O)[O-]`, the result was inactive.

For `c1ccc(OP(Oc2ccccc2)Oc2ccccc2)cc1`, the call was inactive.

In the case of `COCCOCCO`, the result was inactive.

For `CC(Cc1ccc(OCC(=O)O)cc1)NCC(O)c1csc(C(F)(F)F)n1` (stereo not given), the call was inactive.

As to `OCC1CO1` (stereo not given), the outcome was inactive.

With `CCOc1ccc(C(C)(C)COCc2cccc(Oc3ccccc3)c2)cc1`, the result was inactive.

Take `Cc1ccc(N)cc1N`: the compound was called inactive.

On to `CCCCN(CCCC)N=O`, for which the result was inactive.

`O=C(O)C1C(C(=O)O)C2(Cl)C(Cl)=C(Cl)C1(Cl)C2(Cl)Cl` (stereo not given): the compound was classed as inactive.

`c1ccc2c(c1)Nc1ccccc1S2`: the outcome was inactive.

Consider `Nc1ccc2ccccc2c1`, for which the AC50 was 29.8 µM (active).

As to `CCOS(=O)(=O)OCC`, the result was inactive.

On to `c1nc[nH]n1`, for which the compound was called inactive.

Consider `ClC(Cl)c1ccccc1`, for which the call was inactive.

Regarding `O=[N+]([O-])c1ccccc1`, the outcome was inactive.

With `CCOC(=O)c1ccccc1C(=O)OCC`, the outcome was inactive.

Regarding `CN(C)C(=O)Cl`, the outcome was inactive.

Take `CCNc1nc(Cl)nc(NC(C)(C)C)n1`: the call was inactive.

`O=C(O)C(Cl)Cl`: the result was inactive.

As for `Nc1cc2c3c(c1)C(c1ccccc1)=N[C@@H](NC(=O)c1cccnc1)C(=O)N3CC2`, the compound was classed as inactive.

With `O=P(Oc1ccccc1)(Oc1ccccc1)Oc1ccccc1`, the AC50 was 21.2 µM (active).

Consider `CCC1(c2ccccc2)C(=O)N=C(O)NC1=O` (stereo not given), for which the outcome was inactive.

In the case of `CCC(C)(C)c1ccc(O)cc1`, the outcome was inactive.

In the case of `Cc1cccc(N)c1`, the compound was classed as inactive.

In the case of `CCOP(=S)(OCC)SCSCC`, the compound was classed as inactive.

On to `CCOP(=S)(Oc1ccc([N+](=O)[O-])cc1)c1ccccc1` (stereo not given), for which the AC50 is 37.9 µM (active).

Turning to `CCCCc1ccccc1`, the compound was classed as inactive.

Regarding `c1cc2c3c(cccc3c1)CC2`, the outcome was inactive.

As for `O=P1(N(CCCl)CCCl)NCCCO1` (stereo not given), the result was inactive.

On to `O=[N+]([O-])c1ccc(Cl)c(Cl)c1`, for which the call was inactive.

In the case of `ClC1=C(Cl)C2(Cl)C3C(Cl)C(Cl)CC3C1(Cl)C2(Cl)Cl` (stereo not given), the outcome was inactive.

Regarding `CC(Cl)(Cl)C(=O)O`, the compound was classed as inactive.

As for `CCCCN(CCCC)SN(C)C(=O)Oc1cccc2c1OC(C)(C)C2`, the compound was called inactive.
